Experimental findings from article PMC5540273 (PLoS ONE, 2017) are described below.

Test systems include CAMK1; CAMK2A; CAMK2B; CAMK2D; CAMK2G; CAMK4; CAMKK1; CAMKK2; CASK; CDC2L2; CDK2; CDK3; CDK4-cyclinD1; CDK4-cyclinD3; CDK4; CDK5; CDK7.
Common to all, as to settings: concentration: 1 μM, replicates: in singlicate; n = 1
The test system of a further test is T1, CDC2L1.
T1 construct: gene CDK11B

Another test has as its system T2, CDC2L5.
T2 construct: gene CDK13

For another test, the system named is T3, CDK11.
T3 construct: gene CDK19

Structures are written as SMILES.
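Note: KINOMEscan kinase panel screen.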

In the case of `COc1cccc(CC(=O)N2CCc3cc(-c4cn(C)c5ncnc(N)c45)ccc32)c1` [GSK2608899], the “%Inh” value amounted to 16% with CAMK1; 0% with CAMK2A; 0% in the test with CAMK2B; 15% in the test on CAMK2D; 27% in the test with CAMK2G; 13% with CAMK4. For the same molecule, the “%Inh” value in the test on CAMKK1 came out at 7%; in the test on CAMKK2 it was 9%; in the test on CASK, 16%; with CDC2L1, 1%; in the test on CDC2L2 it was 8%; with CDC2L5, 0%. The “%Inh” value was 98.4% in the test on CDK11; 18% in the test on CDK2; 12% with CDK3; 0% in the test on CDK4-cyclinD1; 0% with CDK4-cyclinD3; 25% in the test with CDK4. In addition, the “%Inh” value is reported as 6% in the test with CDK5 and 4% in the test with CDK7.
In the case of `CS(=O)(=O)c1cccc(CNc2nc(Nc3ccc4c(c3)CCC(=O)N4)ncc2C(F)(F)F)c1`, the “%Inh” value with CAMK1, in the test with CAMK2A, with CAMK2B, in the test on CAMK2D, in the test with CAMK2G and with CAMK4 was 0% each time. Also, the “%Inh” value in the test on CAMKK1 worked out at 20%; in the test with CAMKK2 it was 9%; in the test on CASK it was 0%; with CDC2L1 it was 0%; in the test on CDC2L2, 0%; in the test with CDC2L5, 0%. The “%Inh” value turned out to be 0% with CDK11; 30% in the test with CDK2; 12% in the test with CDK3; 0% in the test on CDK4-cyclinD1; 0% in the test on CDK4-cyclinD3; 6% with CDK4. The “%Inh” value with CDK5 was 22%; with CDK7 it was 80%.
Take `CN(c1ccc2c(c1)nc(NCc1ccccc1)n2C)c1ccnc(Nc2ccc(CS(C)(=O)=O)cc2)n1.Cl` [GW811603]: the “%Inh” value with CAMK1, with CAMK2A, in the test with CAMK2B, in the test with CAMK2D, with CAMK2G and with CAMK4 was 0% in each case. The “%Inh” value was found to be 14% with CAMKK1; 0% in the test on CAMKK2; 0% with CASK; 94.2% in the test with CDC2L1; 80% with CDC2L2; 49% with CDC2L5. Also, the “%Inh” value in the test on CDK11 was 24%; in the test on CDK2, 0%; in the test on CDK3, 0%; in the test with CDK4-cyclinD1, 35%; in the test with CDK4-cyclinD3, 0%; with CDK4 it was 34%. Moreover, the “%Inh” value in the test on CDK5 came out at 0%; with CDK7, 20%.
`O=C1NC(=O)C(c2ccccc2Cl)=C1Nc1cccc(Cl)c1` [SB-342409]: the “%Inh” value in the test on CAMK1 is reported as 0%; in the test on CAMK2A it was 10%; with CAMK2B, 0%; in the test on CAMK2D, 43%; in the test on CAMK2G it was 19%; with CAMK4, 47%. For the same molecule, the “%Inh” value is 21% in the test with CAMKK1; 0% in the test with CAMKK2; 39% with CASK; 0% in the test with CDC2L1; 13% in the test with CDC2L2; 0% in the test with CDC2L5. For the same molecule, the “%Inh” value is recorded as 0% in the test on CDK11; 1% in the test on CDK2; 14% in the test with CDK3; 7% in the test on CDK4-cyclinD1; 33% in the test with CDK4-cyclinD3; 0% in the test on CDK4. Moreover, the “%Inh” value is on record as 0% in the test on CDK5 and 42% with CDK7.
As for `Cl.N#CCc1ccc(Nc2nccc(Nc3ccc(Oc4ccccc4)cc3)n2)cc1` [GW639905], the “%Inh” value is on record as 10% in the test with CAMK1; 0% in the test with CAMK2A; 0% in the test with CAMK2B; 0% in the test on CAMK2D; 0% with CAMK2G; 0% in the test on CAMK4. The “%Inh” value came out at 0% with CAMKK1; 0% with CAMKK2; 8% in the test on CASK; 0% in the test with CDC2L1; 1% in the test on CDC2L2; 0% in the test with CDC2L5. The “%Inh” value with CDK11 was 0%; in the test on CDK2 it was 0%; in the test on CDK3, 4%; in the test on CDK4-cyclinD1, 0%; with CDK4-cyclinD3 it was 3%; in the test with CDK4 it was 0%. The “%Inh” value in the test with CDK5 and with CDK7 was 0% each time.
For the molecule `Fc1cc(Cl)ccc1Nc1ccnc2cc(-c3ccc(CN4CCOCC4)o3)ccc12` [GW560109], the “%Inh” value in the test with CAMK1 is 0%; with CAMK2A it was 0%; with CAMK2B, 0%; in the test with CAMK2D, 0%; with CAMK2G, 0%; in the test with CAMK4, 13%. In addition, the “%Inh” value with CAMKK1 was 0%; in the test with CAMKK2, 0%; in the test on CASK it was 16%; in the test with CDC2L1, 0%; in the test with CDC2L2, 0%; with CDC2L5 it was 0%. Besides, the “%Inh” value worked out at 0% in the test with CDK11; 0% in the test on CDK2; 18% in the test with CDK3; 0% in the test with CDK4-cyclinD1; 0% in the test with CDK4-cyclinD3; 0% in the test with CDK4. In addition, the “%Inh” value in the test on CDK5 and in the test on CDK7 was 0% in each case.
As to `O=C(O)C(F)(F)F.O=c1[nH]ccc2nc(N[C@@H]3CCNC3)nc(Nc3cc(Cl)cc(Cl)c3)c12` [GSK2188764], the “%Inh” value in the test on CAMK1 is reported as 84%; in the test on CAMK2A, 71%; in the test on CAMK2B, 37%; in the test with CAMK2D, 60%; in the test on CAMK2G, 57%; in the test on CAMK4, 95.9%. Besides, the “%Inh” value in the test on CAMKK1 is 75%; in the test on CAMKK2, 46%; with CASK it was 19%; in the test with CDC2L1, 1%; in the test with CDC2L2 it was 24%; in the test with CDC2L5, 0%. Besides, the “%Inh” value in the test with CDK11 is recorded as 2%; with CDK2 it was 0%; in the test on CDK3 it was 30%; in the test with CDK4-cyclinD1, 38%; in the test on CDK4-cyclinD3, 23%; in the test on CDK4, 13%. The “%Inh” value in the test on CDK5 was found to be 44%; with CDK7, 85%.
In the case of `Cl.Cl.NC(CNC(=O)c1cc(Br)c(-c2ccnc3[nH]ccc23)s1)c1ccccc1` (stereo not drawn) [GSK1322949], the “%Inh” value in the test with CAMK1 stood at 42%; in the test on CAMK2A, 45%; with CAMK2B it was 39%; in the test on CAMK2D, 38%; in the test on CAMK2G it was 48%; in the test with CAMK4, 0%. Also, the “%Inh” value in the test with CAMKK1 is recorded as 8%; with CAMKK2, 29%; in the test with CASK, 38%; in the test on CDC2L1 it was 0%; in the test on CDC2L2, 9%; with CDC2L5 it was 0%. For the same molecule, the “%Inh” value with CDK11 is reported as 42%; in the test on CDK2, 0%; with CDK3, 25%; in the test with CDK4-cyclinD1, 17%; in the test with CDK4-cyclinD3, 0%; with CDK4 it was 23%. Moreover, the “%Inh” value is 0% in the test with CDK5 and 47% in the test with CDK7.
For the molecule `COC(=O)Nc1nc2ccc(Oc3ccc(NC(=O)Nc4cc(C(F)(F)F)ccc4F)cc3)cc2[nH]1.Cl` [GW654607], the “%Inh” value is 2% in the test with CAMK1; 0% in the test on CAMK2A; 0% in the test on CAMK2B; 0% with CAMK2D; 15% in the test with CAMK2G; 0% in the test with CAMK4. The “%Inh” value was found to be 6% in the test with CAMKK1; 6% in the test with CAMKK2; 12% with CASK; 0% with CDC2L1; 4% in the test on CDC2L2; 6% with CDC2L5. For the same molecule, the “%Inh” value with CDK11 came to 87%; with CDK2 it was 30%; in the test on CDK3, 18%; with CDK4-cyclinD1, 0%; in the test on CDK4-cyclinD3, 0%; in the test on CDK4, 26%. Further, the “%Inh” value turned out to be 17% with CDK5 and 97.4% in the test on CDK7.
